# Screening results deposited in PubChem by National Center for Advancing Translational Sciences (NCATS).
# Most compounds without a hit are left out; they make up all but 4.6% or so of the library.
# D1 ag – activates the human D1 dopamine receptor. P21728. activation, % at 2 µM. AID 504660. HEK293 T-REx D1 cells, calcium flux, agonist mode. 1% of 360,000 active; further: 0% is about no effect
#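 Agonism was scored from calcium flux recorded over 180 s (1 read/s) after pintool compound addition, following a 10-cycle baseline. Cells were inducible force-coupled HEK293 TREx D1, plated overnight at 30 C and loaded with no-wash calcium dye.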
# TRHR agonist – agonists of human TRH receptor. P34981. TRHR cells, calcium flux fluo-8, FDSS agonist mode. activation, % at 2 µM. 0.18% of 360,000 active. AID 493084; further: 0% is about no effect
# Target sequence (P34981 whole entry, looked up): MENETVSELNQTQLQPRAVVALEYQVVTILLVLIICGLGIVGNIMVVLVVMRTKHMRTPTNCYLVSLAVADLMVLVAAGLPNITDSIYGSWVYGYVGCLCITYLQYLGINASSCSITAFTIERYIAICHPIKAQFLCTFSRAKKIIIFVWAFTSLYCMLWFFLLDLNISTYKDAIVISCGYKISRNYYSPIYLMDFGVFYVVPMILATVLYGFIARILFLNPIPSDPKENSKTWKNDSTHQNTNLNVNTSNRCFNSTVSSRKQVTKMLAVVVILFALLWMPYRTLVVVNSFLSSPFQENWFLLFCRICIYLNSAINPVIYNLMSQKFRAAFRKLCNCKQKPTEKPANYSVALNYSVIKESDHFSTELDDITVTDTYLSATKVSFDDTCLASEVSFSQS
#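 TRHR-expressing cells loaded with fluo-8 calcium dye; 23 nL library compound pin-transferred, kinetic FDSS fluorescence (Ex 480/Em 530) recorded about 180 s for agonist-induced calcium release, before a 10 nM TRH EC20 addition for potentiator mode.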
# D1 PAM – human D1 dopamine receptor positive modulation; AID 504651; HEK293 TREx D1 cells, calcium flux, dopamine EC20 potentiation; P21728; potentiation, % at 10 µM; 0.036% of 360,000 active; in the data active means potentiation above about 30%; further: 0% is about no effect
# D1 antagonist – human D1 dopamine receptor antagonism; P21728; 3.2% of 360,000 active; HEK293 TREx D1 cells, calcium flux, dopamine EC80; active compounds read low; AID 504652; activity change, negative = inhibition, % at 10 µM; in the data active means activity change below about -30%; further: on the % scale 0 is the no-effect control and ±100 the full control effect
#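 Calcium flux readout: force-coupled, inducible Hek293 Trex D1 line, cells induced overnight at 30 C with tetracycline, dye-loaded 30–90 min at RT. Antagonism scored against EC80 dopamine challenge given 180 s after compound.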
# TRHR PAM – TRH receptor (human) allosteric enhancement | P34981 | TRHR cells, fluo-8 calcium fluorescence, EC20 TRH enhancement | enhancement, % at 2 µM | 0.66% of 360,000 active | AID 493056; in the data active means enhancement above about 30%; further: 0% is about no effect
#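 Enhancer read-out: after compound pinning and an initial kinetic agonist-mode read, an EC20 of TRH (10 nM final) was injected and fluo-8 calcium signal (Ex 480/Em 530) followed at 1 s/cycle for 100 cycles in TRHR-expressing cells.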
# Active calls of the source: *; . = no result given; ! = not confirmed by another sample. Unless noted, no stated cut-off is given here; in the data, active means activation above about 30%; inactive means the rest.
SMILES,D1 ag,TRHR agonist,D1 PAM,D1 antagonist,TRHR PAM
COc1cc(CNC2CCCC2)cc(Cl)c1OCc1ccccc1Cl,24.9,0.1,9.9,7.5,-9.3
Clc1cccc(Cl)c1CSc1nnc(-c2sccc2-n2cccc2)o1,50.3*,-0.4,-0.6,-1.6,11.8
CC1CCCCC1NC(=O)c1nn(C)c(=O)c2ccccc12 (stereo unspecified),0.0,0.5,-4.8,-31.9*,2.2
Cc1cc(NC(=O)c2c(Cl)c(C)nn2C)no1,2.1,-0.1,-12.7,-1.0,-1.3
O=C(COC(=O)c1cccnc1Cl)NCCCc1ccccc1,1.6,-0.5,-3.8,-3.4,-5.9
CC[C@H](C)/C=C(C)/C=C/C(=O)Cc1cc(O)c(C)c(O)c1C=O,13.5,3.1,-7.3,-16.3,-5.7
COc1ccc(OC)c(CNC(=O)c2ccc3c(c2)c(C)c(C)n3Cc2ccc(Cl)cc2)c1,3.7,0.0,-4.1,-9.9,-2.1
CCCCOc1ccc(/C(O)=C2/C(=O)C(=O)N(CCCOC)C2c2ccncc2)cc1C (stereo unspecified),1.2,0.2,-4.2,-37.7*,-2.3
Cc1ccccc1C(=O)Nc1ccc(C(=O)NNC(=O)CCCOc2ccc(Cl)cc2Cl)cc1,2.7,0.4,-3.7,-39.1*,2.3
COc1ccc(CC(=O)Nc2ccc(-c3nc4ccccc4s3)c(C)c2)cc1OC,9.7,0.2,-3.3,-17.8,-0.3
O=S(=O)(c1cccs1)N1CCC(Cc2ccccc2)CC1,10.8,0.7,-0.4,-42.4*,-10.7
CN(C)c1ccc(/C=C(\C#N)c2ccccc2)cc1,0.6,0.2,-3.6,-4.5,0.2
COc1ccc(/C=C(/C#N)c2nc(-c3ccc(-c4ccccc4)cc3)cs2)cc1,0.2,-0.9,0.2,1.6,-1.4
CCOc1ccccc1N1CCN(Cc2ccc(Br)s2)CC1,4.0,-0.1,-2.4,4.1,-3.1
COc1ccc(C(=O)O)cc1Nc1nc2ccc(C)cc2n2cnnc12,0.9,-0.6,1.4,-4.8,3.8
CCOC(=O)c1ccc(COc2ccc(C(C)C)cc2)o1,7.2,1.3,-4.3,8.3,2.6
COc1ccc(/C(N)=N/OC(=O)C2CCC(=O)N2S(=O)(=O)c2ccc(C)cc2)cc1 (stereo unspecified),4.9,0.3,-7.7,-32.1*,1.0
CS(=O)(=O)N1CCN(C(=O)c2ccc(Br)s2)CC1,-2.2,0.4,-4.0,-31.8*,-0.5
CC(=O)c1ccc(NS(=O)(=O)c2cc(-c3cc(C)no3)ccc2C)cc1,0.6,0.3,-0.6,-4.7,0.1
O=C(COc1cccc2c1CCN(Cc1ccccc1F)C2=O)N1CCCCC1,3.0,-0.2,0.9,-10.5,-2.7
CN(C)CCCNC(=O)c1ccc(-c2nc(-c3ccc(Cl)cc3)cs2)cc1,13.2,0.5,-13.1,-58.5*,-13.5
Cc1nnc(SCc2cc([N+](=O)[O-])cc3c2OCOC3)n(N)c1=O,2.2,-0.5,-6.4,-42.1*,7.8
Nc1c2c(nc3ccccc13)N(C1CCCCC1)CC2,-2.3,0.2,-8.8,-36.7*,-3.1
Cc1cc(NS(=O)(=O)c2ccc(NC(=O)COc3ccc(Br)cc3C)cc2)no1,1.2,-1.1,-1.1,4.1,3.6
CCCN1CCN(CCCNC(=O)c2cc3c(s2)-c2ccccc2OC3)CC1,4.8,0.2,-11.2,-12.1,37.1*!
SMILES,D1 ag,TRHR agonist,D1 PAM,D1 antagonist,TRHR PAM
COc1cc(NC(=O)CN2C(=O)COc3ccc(S(=O)(=O)NC4CCCC4)cc32)cc(OC)c1,9.1,-0.6,-2.5,5.5,10.9
CCN1C(=O)/C(=C/c2cn(C)nc2C)SC1=S,-0.7,-0.2,-4.2,-5.7,-3.4
CC(=O)Nc1cccc(NC(=O)C(=O)NCCc2csc3nc(-c4ccccc4F)nn23)c1,-0.2,0.2,1.4,13.9,-2.0
CCOc1cc(N2CCOCC2)c(OCC)cc1NC(=O)CCC1CCCC1,2.1,-0.5,-6.2,-31.4*,-3.1
O=C(CCCN1C(=O)c2ccccc2C1=O)N1CCN(c2ccccn2)CC1,0.2,1.6,-2.4,-16.4,-11.0
Cc1ccc(NC(=O)CC2SC(=NCC3CCCO3)NC2=O)cc1Cl (stereo unspecified),-1.2,-0.2,-10.2,-1.2,-7.2
NS(=O)(=O)c1ccc(CCNc2ncnc3c2cnn3-c2cccc(Cl)c2)cc1,-0.1,-0.1,-4.0,-63.7*,1.8
NS(=O)(=O)c1ccc(Nc2nc(-c3cccc([N+](=O)[O-])c3)cs2)cc1,1.7,-0.8,-11.1,-30.6*,-11.2
CCc1ccccc1NC(=O)c1ccc2c(O)c(S(=O)(=O)c3ccc(OC)cc3)c(=O)[nH]c2c1,3.8,1.1,-5.8,15.0,-7.0
CC1CC(C)CN(CC(=O)N2CCc3[nH]c4ccccc4c3C2)C1 (stereo unspecified),9.5,-0.5,0.5,-6.2,0.8
Cc1ccccc1C1CC(c2ccccc2)Nc2ncnn21 (stereo unspecified),5.4,-0.7,.,7.9,12.1
Cn1cccc1/C=N/n1c(-c2ccc(Cl)cc2)n[nH]c1=S,12.7,0.3,3.9,-5.8,2.8
O=C(C1=NN(c2ccccc2)C2C(=O)N(c3ccccc3Cl)C(=O)C12)c1ccccc1 (stereo unspecified),192.9*,58.2*,-4.8,-9.5,4.6
CC(C)CN1CCC(=O)N([C@H](CSc2ccc(Br)cc2)c2ccccc2)CC1,2.4,0.2,-1.4,-44.3*,10.2
CCc1nnc(NC(=O)C2Cc3ccccc3CN2S(=O)(=O)c2cccs2)s1 (stereo unspecified),1.8,-1.4,-1.1,11.3,31.5*
Cc1ccc(C(=O)N2CC=C(c3ccccc3)CC2)o1,-0.4,0.1,-1.9,-6.1,-2.8
Nc1sc2c(c1C(=O)c1ccccc1)CCCC2,1.4,-0.6,-1.4,-65.8*,-3.7
O=C(CC1NCCNC1=O)Nc1ccccc1F (stereo unspecified),0.0,2.6,-2.3,1.9,5.3
CC(=O)c1ccc(NC(=S)N(CCCN(C)C)Cc2ccccc2)cc1,8.2,1.2,-2.4,4.3,3.3
Cc1ccc(N(C)S(=O)(=O)c2cccc(C(=O)Nc3ccc(C)cn3)c2)cc1,3.1,-0.5,3.8,-88.4*,1.8
Cc1cccc2c1-c1sc(C(=O)NCCCN3CCCC(C)C3)cc1CO2 (stereo unspecified),18.7,1.3,-18.7,-51.2*,0.0
CCc1ccc2occ(CC(=O)NCc3ccccc3)c2c1,49.0*,-1.3,-0.3,-12.9,10.2
O=C(O)c1ccccc1-c1ccc(/C=C/c2cc(C(F)(F)F)[nH]c(=O)n2)o1,145.6*,32.9*,0.5,-14.6,-3.5
Cc1nn(Cc2ccccc2Cl)c2sc(C(=O)Nc3ccccc3N3CCOCC3)cc12,3.1,0.1,-4.0,-37.9*,2.1
